Measured values taken from article PMC12670160, “A drug-repurposing screen of FDA- and EMA-approved drugs identifies two NF-κB inhibitors active against eumycetoma” (Journal of Antimicrobial Chemotherapy, 2025).
Where a name gives a salt, the structure may show the parent alone. Read-outs that look alike come from different tables or passages of the source. Out of some 5,300 compounds screened, about 130 (2.5%) showed an effect of 50% or more. Shown is part of a subset that was picked to be rich in strong results.

Test system: M. mycetomatis strain mm55
Settings: primary screen, metabolic activity vs growth control, 96 h, 2 µM, inhibitor

| Structure (SMILES) | % viability | % viability (Madurella mycetomatis metabolic activity at 2µM (%)) |
| --- | --- | --- |
| OC[C@H]1O[C@@H](O[C@@H]2[C@H](O)[C@@H](O)[C@H](O[C@H]3[C@H](O)[C@@H](O)C(O)O[C@@H]3CO)O[C@@H]2CO)[C@H](O)[C@@H](O)[C@H]1O (some centres unmarked) [ONC0004130, 4galactosyllactose] | 126.3% | – |
| O=c1[nH]cnc2c1ncn2[C@H]1CC[C@@H](CO)O1 [ONC0004781, didanosine videx] | 107% | – |
| Cc1cc(O)c(-c2ccc([C@@H](C)CN)cc2)c2c1[nH]c(=O)c1sccc12 [ONC0001173, ots514] | 81.93% | – |
| Nc1ncnc2c1ncn2[C@@H]1O[C@H](CO)C[C@H]1O [ONC0003004, cordycepin] | 108% | – |
| CCC(C)n1ncn(-c2ccc(N3CCN(c4ccc(OCC5COC(Cn6cncn6)(c6ccc(Cl)cc6Cl)O5)cc4)CC3)cc2)c1=O (centres unmarked) [Itraconazole hydrochloride] | 4.9% | – |
| CC[C@]12CCCN3CCc4c(n(c5ccccc45)C(=O)C1)[C@@H]32 [ONC0003441, eburnamonine] | 44.28% | – |
| COc1cccc(/C=N/C=N/c2cccc(OC)c2)c1 [ONC0002505, dmeob] | 75.27% | – |
| CO[C@@H](C(=O)N1Cc2n[nH]c(NC(=O)c3ccc(N4CCN(C)CC4)cc3)c2C1)c1ccccc1 [ONC0004749, danusertib pha739358] | 112.5% | – |
| CCN(CC)CCN1C(=O)C(=Cc2ccc(OC)cc2)Nc2ccccc21 [ONC0005609, caroverine] | 42.25% | – |
| CCC(=O)O[C@@H](OP(=O)(CCCCc1ccccc1)CC(=O)N1C[C@H](C2CCCCC2)C[C@H]1C(=O)O)C(C)C (some centres unmarked) [ONC0005007, fosinopril sodium monopril] | 152.1% | – |
| NC(CC(F)C(=O)O)C(=O)O (centres unmarked) [ONC0003677, 4fluorodlglutamic acid] | 63.49% | – |
| CC(=O)OCC(=O)[C@@]12OC(C)(C)O[C@@H]1CC1C3C[C@H](F)C4=CC(=O)C=C[C@]4(C)[C@@]3(F)[C@@H](O)C[C@@]12C (some centres unmarked) [ONC0000518, fluocinonide] | 69.32% | – |
| CC(C)c1ccc2c(c1)CC[C@H]1[C@](C)(CN)CCC[C@]21C [ONC0000210, lylamine] | 63.87% | – |
| CCN(CC)c1ccc(C(=C2C=CC(=[N+](CC)CC)C=C2)c2ccccc2)cc1 [ONC0002765, brilliant green] | 123.8% | – |
| CC1=CC(=C(c2ccc(N)cc2)c2ccc(N)cc2)C=CC1=N [ONC0002809, basic fuchsin] | 79.53% | – |
| CC(=O)N(O)[C@@H]1c2cc(C#N)ccc2OC(C)(C)[C@H]1O [ONC0004430, y26763] | 123.9% | – |
| CCN(CC)S(=O)(=O)c1ccc(C(=O)O)cc1 [ONC0004305, etebenecid] | 97.53% | – |
| O=C(CCCN1CCC(n2c(O)nc3ccccc32)CC1)c1ccc(F)cc1 [ONC0002014, benperidol] | 79.93% | – |
| CC1(C)Oc2ccc(C#N)cc2[C@@H](OC2=CC(=O)CC2)[C@@H]1O [ONC0003452, pco 400] | 40.31% | – |
| CC(C)(C)[C@@]1(O)CCN2C[C@@H]3c4ccccc4CCc4cccc(c43)[C@H]2C1 [ONC0002006, butaclamolhcl] | 90.12% | – |

| Structure (SMILES) | % viability | % viability (Madurella mycetomatis metabolic activity at 2µM (%)) |
| --- | --- | --- |
| COc1ccccc1CC(=N)N1C[C@@H]2C(=O)CCC(c3ccccc3)(c3ccccc3)[C@@H]2C1 [ONC0001413, rp67580] | 48.12% | – |
| COc1ccccc1N1CCN(CCN2C(=O)CC3(CCCC3)CC2=O)CC1 [ONC0002563, bmy7378] | 52.22% | – |
| CC1(C)Oc2ccc(C#N)cc2[C@@H](N2CCCC2=O)[C@@H]1O.CC1(C)Oc2ccc(C#N)cc2[C@H](N2CCCC2=O)[C@H]1O [ONC0001708, levcromakalim] | 57.98% | – |
| Nc1ncnc2c1ncn2[C@H]1CC[C@@H](CO)O1 [ONC0003689, 23dideoxyadenosine] | 49.81% | – |
| CCCCCCCCCCCCOS(=O)(=O)O [ONC0002181, sodiumdodecylsulfate] | – | 96.71% |
| NS(=O)(=O)Nc1ncnc(OCCOc2ncc(Br)cn2)c1-c1ccc(Br)cc1 [ONC0002096, aprocitentan] | 65.83% | – |
| CC(NC(=O)CCc1nc(=O)c2ccccc2[nH]1)c1ccccc1 (centres unmarked) [ONC0005174, me0328] | 117.9% | – |
| Cc1ccc(NC2=CC(=O)c3sc(C)nc3C2=O)cc1 [ONC0003545, ryuvidine] | 94.75% | – |
| C=CC(=O)[O-].[Na+] [ONC0002646, sodium acrylate] | 77.54% | – |
| NC[C@H]1O[C@H](O[C@H]2C(O[C@@H]3O[C@H](CO)[C@@H](O)[C@H]3O)[C@@H](O)[C@H](N)C[C@@H]2N)[C@H](N)[C@@H](O)[C@@H]1O (some centres unmarked) [ONC0002301, ribostamycin sulfate] | 111.7% | – |
| CCOc1nc2cccc(C(=O)OC(C)OC(=O)OC3CCCCC3)c2n1Cc1ccc(-c2ccccc2-c2nnn[nH]2)cc1 (centres unmarked) [ONC0004302, candesartan cilextil] | 98.1% | – |
| CCN1CCC(n2cc(CNc3cc(Cl)c4ncc(C#N)c(Nc5ccc(F)c(Cl)c5)c4c3)nn2)CC1 [ONC0002075, cot inhibitor2] | 82.04% | – |
| CC[C@@H]([C@H](C)O)n1ncn(-c2ccc(N3CCN(c4ccc(OC[C@@H]5CO[C@@](Cn6cncn6)(c6ccc(F)cc6F)C5)cc4)CC3)cc2)c1=O [Posaconazole] | 0.7626% | – |
| CC(C)N1CCN(c2ccc(OC[C@@H]3CO[C@@](Cn4cncn4)(c4ccc(Cl)cc4Cl)O3)cc2)CC1 [ONC0002390, terconazole] | 66.82% | – |
| CC(=O)N1CCN(c2ccc(OCC3COC(Cn4ccnc4)(c4ccc(Cl)cc4Cl)O3)cc2)CC1 (centres unmarked) [Ketoconazole] | 1.788% | – |
| N#Cc1cnc2cnc(NCc3cccnc3)cc2c1Nc1ccc(F)c(Cl)c1 [ONC0001337, tcs7006] | 78.74% | – |
| O=P(O)(O)C(O)(Cc1cnc2ccccn12)P(=O)(O)O [ONC0000278, minodronic acid hydrate] | 88.21% | – |
| NC[C@@H]1O[C@H](O[C@H]2[C@@H](O)[C@H](O[C@@H]3[C@@H](O)[C@H](N)C[C@H](N)[C@H]3O[C@H]3O[C@H](CO)[C@@H](O)[C@H](O)[C@H]3N)O[C@@H]2CO)[C@H](N)[C@@H](O)[C@@H]1O [ONC0005310, paromomycin] | 134.8% | – |
| N[C@@H]1CON=C1O [ONC0000314, cycloserine d] | 88.4% | – |
| COc1cc(N2CCN(C(C)=O)CC2)ccc1Nc1ncc(Cl)c(Nc2ccc(N3CCN(C(C)=O)CC3)cc2OC)n1 [ONC0003574, krca0008] | 122% | – |

| Structure (SMILES) | % viability | % viability (Madurella mycetomatis metabolic activity at 2µM (%)) |
| --- | --- | --- |
| COc1ccc(C2Sc3ccccc3N(CCN(C)C)C(=O)C2OC(C)=O)cc1 (centres unmarked) [ONC0005348, diltiazem hydrochloride] | 61.39% | – |
| C[C@@H]1O[C@@]2(CS1)CN1CCC2CC1.C[C@H]1O[C@]2(CS1)CN1CCC2CC1.Cl [ONC0002680, cevimeline] | 67.14% | – |
| CSc1ccccc1Nc1nc(N2CCNCC2)nc2c(NCC3CC3)ncnc12.Cl [ONC0001097, khkin1 hydrochloride] | 76.94% | – |
| CC(=O)N[C@H]1[C@H]([C@H](O)[C@H](O)CO)OC(C(=O)O)=C[C@@H]1N=C(N)N [ONC0004525, zanamivir relenza] | 62.68% | – |
| CN[C@@H](C)C(=O)N[C@H]1CCCC[C@H]2CCC(C(=O)N[C@@H](c3ccccc3)c3cn(CCCCc4ccc(CCCCn5cc([C@@H](NC(=O)[C@@H]6CC[C@@H]7CCCC[C@H](NC(=O)[C@H](C)NC)C(=O)N76)c6ccccc6)nn5)cc4)nn3)N2C1=O (some centres unmarked) [ONC0003931, sm164] | 63.69% | – |
| CCCC[P+](CCCC)(CCCC)Cc1ccc(NC(=O)[C@H](Cc2ccc3ccccc3c2)N=C(NC2CCCCC2)NC2CCCCC2)cc1 [ONC0000223, win64338] | 62.1% | – |
| OC[C@H]1O[C@H](O[C@H]2O[C@H](CO)[C@@H](O)[C@H](O)[C@H]2O)[C@H](O)[C@@H](O)[C@@H]1O [ONC0003487, trehalose] | 42.59% | – |
| CC(C)=CCC/C(C)=C/CC/C(C)=C/C=C/C(C)=C/C(=O)O [ONC0000885, peretinoin] | 65.8% | – |
| C=C1NCC[C@@H](C(=O)O)N1 [ONC0005375, ectoinezwitterion] | 125.4% | – |
| CC[C@]12CCCN3CCc4c(n(c5ccccc45)[C@@](O)(C(=O)OC)C1)[C@@H]32 [ONC0003425, vincamine] | 89.22% | – |
| CCOC(=O)C1=C[C@]2(CC)CCCN3CCc4c(n1c1ccccc41)[C@@H]32 [ONC0002865, vinpocetine] | 109.8% | – |
| CCN(CC)CCNC(=O)COc1ccc(OC)cc1 [ONC0000676, mefexamide hydrochloride] | 93.51% | – |
| OC[C@H]1O[C@H](O[C@H]2[C@H](O)[C@@H](O)[C@H](O)O[C@@H]2CO)[C@H](O)[C@@H](O)[C@@H]1O [ONC0000327, dmaltose] | 54.64% | – |
| Nc1nc(O)c2ncn(COC(CO)CO)c2n1 [ONC0003983, ganciclovir hydrate] | 92.25% | – |
| O=C(O)c1ccc(OCCn2ccnc2)cc1 [ONC0003331, dazoxiben] | 112.5% | – |
| CN(C)c1ccc(C(=C2C=CC(=[N+](C)C)C=C2)c2ccc(N(C)C)cc2)cc1 [ONC0000415, gentian violet] | 35.99% | – |
| N#Cc1cnc2c(Cl)cc(NCc3cn(CCN4CCCCCC4)nn3)cc2c1Nc1ccc(F)c(Cl)c1 [ONC0000779, cot inhibitor1] | 49.03% | – |
| NC[C@H]1O[C@H](O[C@H]2[C@H](O[C@@H]3O[C@H](CO)[C@@H](O)[C@H]3O)[C@@H](O)[C@H](N)C[C@@H]2N)[C@H](N)[C@@H](O)[C@@H]1O [ONC0001104, ribostamycin sulfate] | 39.68% | – |
| CCCCCCCCCCCCCCCC(=O)OC1C(SC)OC(C(NC(=O)C2CC(CCC)CN2C)C(C)Cl)C(O)C1O (centres unmarked) [ONC0004643, clindamycin palmitate hcl] | 84.71% | – |
